PubChem BioAssay (EPA / NIEHS)
Records with an inconclusive call do not appear. Some structures have more than one record in an assay (separate samples or runs), and their calls can disagree. Calls of active or inactive are those of the source. How the source made its calls: active means hit-call score of the fitted dose curve at least 0.9, where 1 is the maximum; inconclusive means response in the unintended direction; inactive means score below 0.9.

What follows are compounds tested against Hepatocyte nuclear factor 4-alpha (Homo sapiens) (UniProt P41235) (assay: ATG_HNF4a_TRANS: Attagene TRANS-FACTORIAL HepG2 Assay for human Hepatocyte Nuclear Factor 4 alpha (HNF4a) (AID 2282982)). Details: HepG2 HNF4a transactivation reporter, mRNA readout.
Hepatocyte nuclear factor 4-alpha (Homo sapiens), sequence (P41235 whole entry, looked up): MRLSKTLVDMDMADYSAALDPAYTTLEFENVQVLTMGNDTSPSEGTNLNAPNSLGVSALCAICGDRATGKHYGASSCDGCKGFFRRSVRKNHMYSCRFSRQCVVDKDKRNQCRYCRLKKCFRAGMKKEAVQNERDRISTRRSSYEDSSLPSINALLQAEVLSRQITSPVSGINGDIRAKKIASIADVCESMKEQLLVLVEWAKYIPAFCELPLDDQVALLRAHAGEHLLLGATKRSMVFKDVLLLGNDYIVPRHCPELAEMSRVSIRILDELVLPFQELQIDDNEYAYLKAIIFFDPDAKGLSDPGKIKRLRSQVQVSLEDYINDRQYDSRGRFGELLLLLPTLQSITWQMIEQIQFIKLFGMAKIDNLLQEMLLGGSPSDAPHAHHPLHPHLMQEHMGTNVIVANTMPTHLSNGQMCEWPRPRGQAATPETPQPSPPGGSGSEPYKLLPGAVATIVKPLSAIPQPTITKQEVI
Protocol: ATG_TRANS is a cell-based, multiplexed-readout assay that uses HepG2, a human liver cell line, with measurements taken at 24 hours after chemical dosing in a 24-well plate.ATG_HNF4a_TRANS is one of 30 assay component(s) measured or calculated from the ATG_TRANS assay. It is designed to make measurements of mRNA induction, a form of inducible reporter, as detected with fluorescence intensity signals by Reverse transcription polymerase chain reaction (RT-PCR) and Capillary electrophoresis technology.Data from the assay component ATG_HNF4a_TRANS was analyzed into 1 assay endpoint. This assay endpoint, ATG_HNF4a_TRANS, was analyzed in the positive analysis fitting direction relative to DMSO as the negative control and baseline of activity. Using a type of inducible reporter, measures of mRNA for gain-of-signal activity can be used to understand the reporter gene at the transcription factor-level as they relate to the gene HNF4A. Furthermore, this assay endpoint can be referred to as a primary readout, because this assay has produced multiple assay endpoints where this one serves a reporter gene function. To generalize the intended target to other relatable targets, this assay endpoint is annotated to the nuclear receptor intended target family, where the subfamily is orphan.
Human liver HepG2 cells are transiently transfected with multiple reporter transcription units (MRTUs) in 6-well plates using FuGene 6 reagent (Roche; 3 ml FuGene/1 mg DNA). The MRTU constructs are regulated by a cis-regulating element (promoter). […] A major difference between the CIS and TRANS system is that in CIS activities of endogenous TFs are measured, whereas the TRANS assay evaluates changes in activities of exogenous, chimeric NR-Gal4 proteins. […] At the end of 24 hour incubation, total RNA was isolated using TriZol reagent (Invitrogen). The isolated RNA is then reverse-transcribed using oligo(dT) primer and Mo-MLV reverse transcriptase (Invitrogen) with DNAse I (Ambion) treatment for 30 min. The one-tenth of the produced cDNA was amplified by PCR using Taq DNA polymerase (Invitrogen) and two reporter sequence-specific primers. The PCR products were fluorescently labeled by primer extension with 6-arboxyfluorescein (6-FAM) 5'-labeled reporter sequence-specific primer (2 min at 95 C, 20 s at 68 C and 10 min at 72 C) and these products were digested with 5U of HpaI (New England Biolabs) for 2h at 37 C. The fragments were purified using Qiaquick PCR columns (Qiagen), analyzed on an ABI 3130xL genetic analyzer (Applied Biosystems) with peak positions identified by using a set of X-rhodamine (ROX)-labeled MapMarker1000 molecular weight standards (BioVentures). The raw capillary electrophoresis data was processed using Attagraph software (Attagene).

SMILES | outcome | AC50
CC1CCC(CO)CC1 (stereo not given) | inactive | –
c1ccc(CNc2ncnc3c2ncn3C2CCCCO2)cc1 (stereo not given) | inactive | –
COc1ccc(C#N)cc1 | inactive | –
CC(=O)Nc1ccc(S(N)(=O)=O)cc1 | inactive | –
O=C1OC2(c3ccccc31)c1cc(I)c(O)c(I)c1Oc1c2cc(I)c(O)c1I | inactive | –
CC[N+](CC)(CC)Cc1ccccc1 | inactive | –
Cc1cncc(C)c1 | inactive | –
NNC(=O)CCCCC(=O)NN | inactive | –
O=C(CC(=O)C(F)(F)C(F)(F)C(F)(F)F)c1cccs1 | inactive | –
FC(F)(F)C(F)(F)C(F)(F)Br | inactive | –
COCN(COC)c1nc(N(COC)COC)nc(N(COC)COC)n1 | inactive | –
C=CC(=O)OCCC(F)(F)C(F)(F)C(F)(F)C(F)(F)C(F)(F)C(F)(F)C(F)(F)C(F)(F)F | inactive | –
O=C(F)C(F)(F)C(F)(F)C(F)(F)C(F)F | inactive | –
C=CC(=O)OCCN(CC)CC | inactive | –
Clc1ccc(Nc2nnc(Cc3ccncc3)c3ccccc23)cc1 | inactive | –
O=S(=O)(O)c1ccccc1 | inactive | –
CC(C)(C)c1ccc(O)c(O)c1 | inactive | –
NS(=O)(=O)O | inactive | –
CCC1CO1 (stereo not given) | inactive | –

SMILES | outcome | AC50
CCCCC(CC)C(=O)O (stereo not given) | inactive | –
COC(O)c1ccccc1 (stereo not given) | inactive | –
COC1=CC(=O)C[C@@H](C)[C@]12Oc1c(Cl)c(OC)cc(OC)c1C2=O | inactive | –
O=S(=O)(O)c1ccc2cc(O)ccc2c1 | inactive | –
Cc1ccc(C(=O)c2ccccc2)cc1 | inactive | –
CCOC=C(C(=O)OCC)C(=O)OCC | inactive | –
FC(F)(F)N1C(F)(F)C(F)(F)OC(F)(F)C1(F)F | inactive | –
CCCCCCOC(=O)c1ccc(O)cc1 | inactive | –
CCCCCc1ccc(O)cc1 | inactive | –
CC1CNCC(C)O1 (stereo not given) | inactive | –
O=C(Nc1ccc(Cl)c(Cl)c1)c1cc(Cl)cc(Cl)c1O | inactive | –
C=CC(F)(F)C(F)(F)C(F)(F)C(F)(F)F | inactive | –
CCOC(C)=O | inactive | –
O=C(O)C(F)(F)OC(F)(F)C(F)(F)OC(F)(F)C(F)(F)OC(F)(F)C(F)(F)C(F)(F)C(F)(F)F | inactive | 84.7 µM (active)
CCCCCC(C)OC(=O)COc1ccc(Cl)c2cccnc12 (stereo not given) | inactive | –
COC(=O)C(F)(F)C(F)(F)C(F)(F)C(F)(F)C(F)(F)F | inactive | –
NC(=NCCCCCCN=C(N)/N=C(\N)Nc1ccc(Cl)cc1)/N=C(\N)Nc1ccc(Cl)cc1 | inactive | 25.7 µM (active)
Cc1cccc2c1ccc1ccccc12 | inactive | –
CC(C)(C)C1CCCCC1O (stereo not given) | inactive | –
